Source: PubChem BioAssay AID1481 (The Scripps Research Institute Molecular Screening Center, 2009)
Values joined by “and” are separate entries in the source; they are usually repeats but may differ in a detail not shown here. Equal values may be shown once. Among all 220,000 compounds or so, about 920 (0.42%) were called active. Cut-off read from the data, not from the text of the source: active = inhibition above about 15%; inactive = the rest. Shown is part of a subset that was picked to be rich in actives. Some compounds were tested as several samples or in several runs, with calls that do not always agree.

Each compound was assayed against Transitional endoplasmic reticulum ATPase (Homo sapiens) (UniProt P55072) (assay: p97 ATP hydrolysis blockers – biochemical, primary screen (AID 1481;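 note: 0% = DMSO vehicle and 100% = wells lacking enzyme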)). Conditions: recombinant p97 ATPase, Kinase-Glo ATP luminescence, 3 h; at 8 µM; stronger effect = higher value.
Transitional endoplasmic reticulum ATPase (Homo sapiens), sequence (P55072 whole entry, looked up): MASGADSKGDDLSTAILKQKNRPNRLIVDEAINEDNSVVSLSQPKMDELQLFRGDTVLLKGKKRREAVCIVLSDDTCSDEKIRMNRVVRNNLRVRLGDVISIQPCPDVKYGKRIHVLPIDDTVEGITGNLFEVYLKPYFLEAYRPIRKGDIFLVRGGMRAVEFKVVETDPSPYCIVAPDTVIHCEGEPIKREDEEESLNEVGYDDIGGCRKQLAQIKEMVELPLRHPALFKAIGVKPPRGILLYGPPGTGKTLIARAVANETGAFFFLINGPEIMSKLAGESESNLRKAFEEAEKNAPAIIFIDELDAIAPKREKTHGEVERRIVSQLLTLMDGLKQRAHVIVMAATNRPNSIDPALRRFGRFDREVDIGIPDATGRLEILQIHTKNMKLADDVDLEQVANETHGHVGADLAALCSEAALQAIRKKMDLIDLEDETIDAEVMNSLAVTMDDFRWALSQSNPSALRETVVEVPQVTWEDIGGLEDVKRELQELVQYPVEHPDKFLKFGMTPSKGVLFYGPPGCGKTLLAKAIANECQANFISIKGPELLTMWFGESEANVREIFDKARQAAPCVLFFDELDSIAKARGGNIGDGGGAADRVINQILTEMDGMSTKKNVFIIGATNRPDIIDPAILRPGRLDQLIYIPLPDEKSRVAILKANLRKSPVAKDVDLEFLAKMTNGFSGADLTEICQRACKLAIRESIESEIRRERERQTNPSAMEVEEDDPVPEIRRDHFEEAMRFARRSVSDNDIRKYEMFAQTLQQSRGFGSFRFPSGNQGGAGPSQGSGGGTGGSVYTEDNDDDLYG
With `Cc1ccc(Cn2c(SCC(=O)N/N=C/c3ccccc3OCC(=O)O)nc3ccccc32)cc1` the inhibition was -13.9% (inactive). For `CC(C)Cn1c(N)c(C(=O)NCc2cccs2)c2nc3ccccc3nc21`, the inhibition was 4.74% (inactive). For `CCOC(=O)CN1CCC(c2ccccc2)CC1`, the inhibition was -3.38% (inactive). For `O=C(c1cccc(S(=O)(=O)N2CCOCC2)c1)N1CCOCC1`, the inhibition was 0.28% (inactive). With `CSc1ccccc1NC(=O)CN(C)CC(=O)Nc1cccc(Br)c1` the inhibition was -6.18% (inactive). For `Cn1c(=NC(=O)c2ccc3c(c2)OCCO3)sc2cc(S(C)(=O)=O)ccc21`, the inhibition was -0.6% (inactive). For `CN1CCN(/N=C2/C(=O)Nc3ccc([N+](=O)[O-])cc32)CC1`, the inhibition was -0.51% (inactive). For `COc1ccc2c(c1)CCc1cn3ncc(C#N)c3nc1-2`, the inhibition was 7.2% (inactive). With `C=CCNC(=S)NNC(=O)c1cc(Cl)ccc1OC` the inhibition was 2.04% (inactive). With `O=C(C1=C(O)C(=O)N(CCOCCO)C1c1ccccn1)c1cccs1` (configuration not stated) the inhibition was 2.8% (inactive). For `Cc1no[n+]([O-])c1COc1ccccc1/C=C1\NC(=S)NC1=O`, the inhibition was 36% (active). In the case of `N#Cc1ccsc1NC(=O)CN1CCN(S(=O)(=O)c2cc(Cl)ccc2Cl)CC1`, the inhibition is reported as 1.72% (inactive). In the case of `NC(N)=N/N=C/c1ccc(OCc2ccc(Cl)cc2Cl)cc1`, the inhibition is reported as 17.6% (active). For `CCOC(=O)CCCN1CC(O)=C(c2nc3ccccc3s2)C1=N`, the inhibition was -8.77% (inactive). For `COc1ccc(CCNC(=O)CCCCn2c(=O)[nH]c3ccccc3c2=O)cc1OC`, the inhibition was 4.64% (inactive). With `O=C(CCCn1c(=O)[nH]c2cc(Cl)ccc2c1=O)NCCN1CCN(c2ccccc2)CC1` the inhibition was 1.79% (inactive). With `Cc1c(NC(=O)CN2C(=O)C(=O)N(Cc3ccccc3)C2=O)c(=O)n(-c2ccccc2)n1C` the inhibition was 1.04% (inactive). With `O=C(N/N=C/c1sc(N2CCCCC2)nc1-c1cccs1)c1cccnc1` the inhibition was -2.01% (inactive). In the case of `COc1ccccc1NC(=O)c1cc(Cl)nc2ccccc12`, the inhibition is reported as 5.78% (inactive). `Cc1ccc(NC2(C#N)C(=O)Nc3ccccc32)cc1` (configuration not stated) was tested, and the inhibition was 2.18% (inactive). With `CCOc1ccc(/C=N/Nc2nncc(-c3ccccc3)n2)cc1OC` the inhibition was 0.88% (inactive). With `Cn1cccc1/C=N/NC(=O)CNc1cccc2ccccc12` the inhibition was 3.45% (inactive). `CCOC(=O)c1cc2c(nc1NC(=S)Nc1ccccc1)CC(C)(CC)OC2` (configuration not stated) was tested, and the inhibition was -6.73% (inactive). With `COc1ccccc1N1CCN(C(=O)C(=O)N/N=C/c2ccccc2F)CC1` the inhibition was 0.1% (inactive). In the case of `COC(=O)CNc1nc(Cl)nc(N2CCC(C)CC2)n1`, the inhibition is reported as -3.6% (inactive). `C=CCn1c(=S)[nH]c2scc(-c3ccco3)c2c1=O` was tested, and the inhibition was 15.2% (active). In the case of `O=C(Nc1cccc(F)c1)c1coc(=O)c(Br)c1`, the inhibition is reported as -1.08% (inactive). `[O-][n+]1onc2c1CCc1[nH]c(-c3ccccc3)nc1-2` was tested, and the inhibition was 37.3% (active). `CC1CCN(c2ccc([N+](=O)[O-])c(SCCO)c2)CC1` was tested, and the inhibition was 7.8% (inactive). In the case of `O=C(COc1ccc(/C=N/NS(=O)(=O)c2ccccc2)cc1)NCCc1ccccc1`, the inhibition is reported as 0.13% (inactive). With `COc1cc(/C=C2/C(=O)NN(c3ccc(F)cc3)C2=O)cc([N+](=O)[O-])c1O` the inhibition was 6.04% (inactive). In the case of `CCN1C(=O)/C(=C2/Sc3ccccc3N2CCCS(=O)(=O)O)SC1=S`, the inhibition is reported as 16.4% (active) and -0.77% (inactive). With `Nc1nc(SCC(=O)NN(c2ccccc2)c2ccccc2)n[nH]1` the inhibition was -5.25% (inactive). With `O=C(COC(=O)c1c2c(nc3ccccc13)/C(=C\c1cccs1)CCC2)Nc1ccccc1Cl` the inhibition was -4.57% (inactive). With `Cc1nc2cccnc2nc1C` the inhibition was 5.4% (inactive). `Cc1ccccc1OCCC(=O)Nc1c(C)n(C)n(-c2ccccc2)c1=O` was tested, and the inhibition was 3.48% (inactive). `C#CCOCCOCCOCCNc1nc(N2CCN(C(=O)[C@H](Cc3ccc(O)cc3)n3cc(C(N)CC(C)C)nn3)CC2)nc(N2CCN(C(=O)[C@H](CCC(=O)O)n3cc(C(N)[C@H](C)CC)nn3)CC2)n1` (some centres not stated) was tested, and the inhibition was -3.1% (inactive).
